From the supplement of paper PMC6555819

Assays:
Experiment in all cases: PBM binding z-score (relative to random genomic background probes); higher = stronger binding; sequences stand for … in GC…GCGATTGACAGCGTAGAATGAAGG
[1] = tested on: FXR:RXRa (NR concentration 270 nM, RXRa partner concentration 90 nM)
In short: (§1)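 Each nuclear receptor dimer, without ligand, was incubated for 1 h on custom Agilent 4×180K protein-binding microarrays. Binding was detected with antibodies against each partner (one per run), and scanned fluorescence was regression-normalized. The binding z-scores are referenced to random human genomic background probes.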

[2] = tested on: LXRa:RXRa (NR concentration 270 nM, RXRa partner concentration 90 nM)
In short: as §1

[3] = tested on: LXRa homodimer (NR concentration 270 nM)
In short: as §1

[4] = tested on: LXRb:RXRa (NR concentration 270 nM, RXRa partner concentration 90 nM)
In short: as §1

[5] = tested on: LXRb homodimer (NR concentration 270 nM)
In short: as §1

[6] = tested on: PPARa:RXRa (NR concentration 270 nM, RXRa partner concentration 90 nM)
In short: as §1

[7] = tested on: PPARg:RXRa (NR concentration 180 nM, RXRa partner concentration 90 nM)
In short: as §1

[8] = tested on: PPARg:RXRa 270nM:90nM, anti-RXR (NR concentration 270 nM, RXRa partner concentration 90 nM)
In short: as §1

[9] = tested on: PPARg:RXRa 30nM:10nM, anti-RXR (NR concentration 30 nM, RXRa partner concentration 10 nM)
In short: as §1

[10] = tested on: PPARg:RXRa 90nM:30nM, anti-RXR (NR concentration 90 nM, RXRa partner concentration 30 nM)
In short: as §1

[11] = tested on: PPARg:RXRa DBDmut IVT, anti-RXR (DBD mutation: RXRa K156A/R161A, NR concentration 270 nM, RXRa partner concentration 90 nM)
In short: as §1

[12] = tested on: PPARg:RXRa IVT, anti-PPARg (NR concentration 270 nM, RXRa partner concentration 90 nM)
In short: as §1

[13] = tested on: PPARg DBDmut:RXRa IVT, anti-PPARg (DBD mutation: PPARg1 K132A/R137A, NR concentration 270 nM, RXRa partner concentration 90 nM)
In short: as §1

[14] = tested on: PPARg DBDmut IVT, anti-PPARg (DBD mutation: PPARg1 K132A/R137A, NR concentration 270 nM)
In short: as §1

[15] = tested on: PPARg homodimer (NR concentration 180 nM)
In short: as §1

[16] = tested on: PXR:RXRa (NR concentration 270 nM, RXRa partner concentration 90 nM)
In short: as §1

[17] = tested on: PXR homodimer (NR concentration 270 nM)
In short: as §1

[18] = tested on: RARa:RXR (NR concentration 270 nM, RXRa partner concentration 90 nM)
In short: as §1

[19] = tested on: RARa homodimer (NR concentration 270 nM)
In short: as §1

[20] = tested on: RARb:RXRa (NR concentration 270 nM, RXRa partner concentration 90 nM)
In short: as §1

Sequence | PBM binding z-score [1] | PBM binding z-score [2] | PBM binding z-score [3] | PBM binding z-score [4] | PBM binding z-score [5] | PBM binding z-score [6] | PBM binding z-score [7] | PBM binding z-score [8] | PBM binding z-score [9] | PBM binding z-score [10] | PBM binding z-score [11] | PBM binding z-score [12] | PBM binding z-score [13] | PBM binding z-score [14] | PBM binding z-score [15] | PBM binding z-score [16] | PBM binding z-score [17] | PBM binding z-score [18] | PBM binding z-score [19] | PBM binding z-score [20]
CGTCCAAGGTCAAAGTTCAGTGAAGAGATGACGG | 7.9 | 6.35 | 3.82 | 5.48 | 2.19 | 6.47 | 9.06 | 8.05 | 6.19 | 8.24 | 3.41 | 5.08 | 0.409 | 1.29 | 3.79 | 6.59 | 3.31 | 8.01 | 1.47 | 5.44
AATACAGGGCCACTAGGCCAGAGTAGGTACGAAT | -0.165 | -0.349 | -0.323 | -0.572 | -0.877 | 0.171 | 1.13 | 0.532 | 0.0485 | 0.00605 | 1.33 | 2.42 | 0.705 | 0.0878 | 0.246 | -0.239 | -0.266 | -0.268 | 0.415 | 0.772
TCATATAGGTAATATAGGTGAAAGTCGGCATCTA | 0.703 | 1.07 | 0.157 | 0.856 | 0.102 | 2.92 | 3.31 | 3.65 | 4.1 | 3.94 | 5.06 | 5.68 | 1.83 | 1.71 | 1.03 | 0.599 | -0.0145 | 1.09 | 0.799 | 0.469
ACTAGTTGGACAGCTGAGGTCACACACAATTCGG | 3.1 | 2.78 | 1.59 | 3.3 | 0.683 | 3.53 | 1.65 | 1.76 | 0.342 | 1.41 | 0.874 | 1.88 | 0.609 | 0.717 | 1.73 | 4.67 | 1.34 | 4.57 | 1.08 | 3.33
AATACAGGGTCAACGTAGGCCAGAGTACGCACAG | 7.15 | 6.18 | 1.92 | 4.41 | 1.47 | 5.88 | 6.89 | 6.32 | 2.82 | 4.85 | 3.16 | 4.2 | 1.64 | 1.2 | 2.78 | 5.23 | 0.288 | 5.45 | 1.71 | 4.6
ATATGTAGGTTAGCTGGGGTCAATCAGACTAGGC | 4.21 | 5.44 | 1.4 | 4.65 | 1.47 | 5.14 | 5.84 | 5.34 | 2.61 | 4.68 | 6.88 | 6.36 | 2.08 | 1.26 | 2.34 | 6 | 1.44 | 5.08 | 1.21 | 3.04
TCTGCTAGGTCAGTTGGTCACCTAACGAGCTGCC | 1.06 | 0.728 | -0.345 | 0.685 | 0.632 | 1.69 | 1.03 | 2.1 | 1.38 | 1.75 | 2.8 | 3.77 | 1.37 | 0.817 | 0.461 | 0.216 | -0.932 | 0.734 | -1.21 | 3.44
TCTCGGAGGACACGAACGTCAGAGCTTTCCAGAG | 0.0459 | 0.0114 | -0.625 | -0.532 | -1.31 | 0.0688 | 0.0947 | 0.795 | 1.95 | 1.18 | 0.985 | -0.0503 | -0.617 | -1.23 | -1.43 | -0.256 | -0.522 | -0.0977 | -1.21 | 1.35
CCTCGCAGGACAGAAGGTCAGAGCTGTCCGCTTT | 1.07 | 1.44 | 0.197 | 1.13 | -0.678 | 1.86 | -0.29 | 0.666 | -0.929 | 0.0497 | 0.197 | 0.104 | -2.21 | -1.7 | 1.13 | 1.35 | -0.203 | 1.84 | -0.425 | 2.81
TCGAGTTGGTCACGGAGGTCACACACGACGGGTA | 3.27 | 3.24 | 1.8 | 3.05 | -0.188 | 3.87 | 3.18 | 3.36 | 1.82 | 2.63 | 0.979 | 2.98 | 0.179 | 0.0233 | 2.35 | 4.79 | 1.32 | 4.55 | 0.63 | 3.84
TCTCGGAGGACACGAAAGGTCAGCGCTCGACATC | 3.42 | 4.26 | 2.8 | 3.54 | -0.162 | 3.88 | 1.58 | 3.31 | 2.59 | 2.86 | 2.02 | 1.8 | -0.121 | 0.158 | 3.31 | 4.36 | 0.337 | 4.86 | 1.84 | 4.42
CAAACTAGGTAAAAGGTCAAAGTCGAGCCAACCA | 6.21 | 6.09 | 4.59 | 5.87 | 2.23 | 6.92 | 12.1 | 10.2 | 11 | 11.4 | 7.05 | 7.46 | 2.77 | 1.52 | 3.65 | 5.33 | 1.53 | 6.52 | 2.55 | 4.87
TCTTTTAGATCAAAGGTTAAGAAAGCCGAAGCCT | 1.68 | 2.05 | 0.26 | 2.19 | 0.802 | 4.08 | 6.36 | 6.92 | 6.34 | 7.4 | 2.09 | 3.01 | 1.08 | 1.12 | 1.05 | 2.05 | 0.154 | 2.88 | 0.435 | 2.07
TTACCAAGGTGAGCTGAGGTCCTTGATCCAACTC | 0.6 | -0.364 | -0.744 | -0.383 | -1.22 | 0.604 | -0.286 | 0.115 | -0.357 | -0.0305 | 0.555 | 1.8 | -0.248 | -1.12 | -0.702 | 1.26 | -0.737 | 0.613 | -1.39 | 1.04
GCTCGGAGGACAAGGTCAGAGCCTTGTCCGTAGA | 2.67 | 2.08 | -0.456 | 1.59 | -0.419 | 2.91 | 0.887 | 2.22 | -0.306 | 1.23 | -0.797 | 1.42 | -1 | -0.556 | 0.956 | 1.46 | -0.573 | 1.8 | -0.489 | 3.49
